Screens (PubChem)
DT40 TDP1 no CPT: qHTS for Inhibitors of human tyrosyl-DNA phosphodiesterase 1 (TDP1): qHTS in cells in absence of CPT; DT40 Tdp1-/- hTDP1 cells, no CPT, ATP luminescence, 48 h; Potency, µM (titrated, usually from 46.2 µM), actives largely listed as inhibitors; hit rate 15% among 420,000; also: nearly all actives have a fitted effect of over 55% in size
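Growth of hTDP1-complemented DT40 Tdp1-knockout cells is measured by ATP luminescence after at least 48 hr compound exposure at 37 °C, with DMSO substituting for the 20 nM CPT used in the parallel screen.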
ClpP mod: qHTS Assay for Activators of ClpP | purified B. subtilis ClpP, FRET peptide cleavage, 20 min | AID 651965, 2013 | ATP-dependent Clp protease proteolytic subunit (Bacillus subtilis (strain 168)), P80244 | Potency, µM (titrated, usually from 57.5 µM) | hit rate 1.9% among 340,000; active = well fitted falling curve with a large enough effect; inconclusive = small, poorly fitted or top-dose-only effect; inactive = no such curve, though single readings can be large or run the other way; also: the source files actives as falling curves though it sought activators and does not explain the sign; nearly all actives have a fitted effect of over 65% in size
Target sequence (P80244 whole entry, looked up): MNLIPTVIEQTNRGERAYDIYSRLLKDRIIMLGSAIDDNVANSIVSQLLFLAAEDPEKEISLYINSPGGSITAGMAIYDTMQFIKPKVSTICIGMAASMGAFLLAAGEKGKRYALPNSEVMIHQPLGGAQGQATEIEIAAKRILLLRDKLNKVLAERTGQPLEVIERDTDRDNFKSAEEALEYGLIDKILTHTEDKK
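FRET quenching reversal measured ClpP activation: 10 microg/mL B. subtilis ClpP at pH 8 with the FRET-FV decapeptide, read at 430 nm after 320 nm excitation. The 20-min minus 0-min signal was scaled between DMSO/no-enzyme wells and ADEP (5.8 microM final).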
TDP1 cell CPT: qHTS for Inhibitors of human tyrosyl-DNA phosphodiesterase 1 (TDP1): qHTS in cells in presence of CPT | chicken DT40 Tdp1-/-;hTDP1 cells + 20 nM CPT, ATP luminescence, 48 h | Potency, µM (titrated, usually from 46.2 µM), most hits filed as inhibitors | hit rate 12% among 420,000 | AID 686979, 2013; also: nearly all actives have a fitted effect of over 55% in size
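Chicken DT40 Tdp1-/- cells stably complemented with human TDP1 were seeded at 400 cells/well in medium containing 20 nM camptothecin, exposed to pin-transferred compounds, and grown at 37 °C for at least 48 hr. Viability was read as ATP luminescence.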
TDP1 block: qHTS Assay for Inhibitors of Tyrosyl-DNA Phosphodiesterase (TDP1) | recombinant TDP1, AlphaScreen DNA substrate cleavage | Tyrosyl-DNA phosphodiesterase 1 (Homo sapiens), Q9NUW8 | Potency, µM (titrated, usually from 130 µM), actives largely listed as inhibitors | hit rate 0.28% among 350,000; also: nearly all actives have a fitted effect of over 40% in size
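AlphaScreen read-out: signal falls as enzyme removes the 3' tyrosine-FITC from a 5'-biotinylated DNA oligo (15 nM, 5 min, RT). Enzyme was E. coli-made recombinant Tdp1 at 1 nM, exposed to compound for 15 min beforehand; beads 10 ug/ml, 10 min.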
Numbers stand for hits. Only some compounds are listed: those with a hit (about 17% of all), similar ones and a draw of the others. Unless noted, calls follow the shape of the dose curve; as a rule, active = well fitted curve in the direction sought with a large enough effect; inconclusive = small, poorly fitted or top-dose-only effect, or another doubt; inactive = no such curve, though single readings can be large; an effect the other way counts as inactive or inconclusive.

How did COc1cc(C(=O)O[C@H]2CC(C)=CC[C@@]3(C)CC[C@@](O)(C(C)C)[C@H]23)ccc1O do in these assays?
DT40 TDP1 no CPT: inconclusive; ClpP mod: inactive; TDP1 cell CPT: inactive

How did Cc1ncc(CN2CCC(C(=O)Nc3ccc(-n4cccn4)cc3)CC2)s1 do in these assays?
DT40 TDP1 no CPT: inactive; ClpP mod: inactive; TDP1 cell CPT: inactive; TDP1 block: inactive

How did CN(CC(=O)Nc1cccc(F)c1)CC(=O)Nc1ccccc1-c1ccccc1 do in these assays?
DT40 TDP1 no CPT: inconclusive; TDP1 cell CPT: inconclusive; TDP1 block: inactive

How did CCC(CO)Nc1ccn2nc(-c3cc(OC)c(OC)c(OC)c3)cc2n1 (centres undefined) do in these assays?
DT40 TDP1 no CPT: 15µM; ClpP mod: inactive; TDP1 cell CPT: inconclusive

What do the screens show for `COc1cc(/C=C(/C#N)C(=O)Nc2ccc(Cl)cc2)ccc1Oc1nc(Cl)ncc1F`?
DT40 TDP1 no CPT: inactive; ClpP mod: inactive; TDP1 cell CPT: 9.2µM; TDP1 block: inactive

What do the screens show for `Cc1cccc(N2CCN(c3ccc4cc(S(=O)(=O)N5CCC(C)CC5)ccc4n3)CC2)c1C`?
DT40 TDP1 no CPT: inactive; ClpP mod: inactive; TDP1 cell CPT: inactive; TDP1 block: inactive

How did O=C(c1cc([N+](=O)[O-])ccc1Cl)N1CCc2ccccc21 do in these assays?
DT40 TDP1 no CPT: inactive; ClpP mod: inconclusive; TDP1 cell CPT: inactive; TDP1 block: inactive

How did O=C(Nc1ccc(Oc2ccc3ccccc3c2)cc1)c1ccco1 do in these assays?
DT40 TDP1 no CPT: inconclusive; ClpP mod: 15.8µM; TDP1 cell CPT: inconclusive; TDP1 block: inactive

What do the screens show for `CC(C)n1nc(C(=O)Nc2cccc(S(=O)(=O)N3CCOCC3)c2)c2ccccc2c1=O`?
DT40 TDP1 no CPT: inconclusive; ClpP mod: inactive; TDP1 cell CPT: 21µM; TDP1 block: inactive

What do the screens show for `CCc1c(C)c2ccc(O)c(CN(C)C)c2oc1=O`?
DT40 TDP1 no CPT: inactive; ClpP mod: inactive; TDP1 cell CPT: inactive; TDP1 block: inactive

How did C=C(C)COc1ccc(-c2nc(N)ncc2-c2ccc(OC)cc2)c(O)c1 do in these assays?
TDP1 block: inactive

What do the screens show for `O=C(NCc1cccnc1)c1cc(C2CCCN(S(=O)(=O)c3cccs3)C2)on1` (centres undefined)?
DT40 TDP1 no CPT: inactive; ClpP mod: inactive; TDP1 cell CPT: inactive

Results for Cc1ccc2[nH]c(=O)c(CN(Cc3ccccc3)Cc3nnnn3Cc3ccccc3)cc2c1 ?
DT40 TDP1 no CPT: 13µM; ClpP mod: inconclusive; TDP1 cell CPT: inconclusive; TDP1 block: inactive

What do the screens show for `Cc1ccc2cc(CN(C(=O)c3ccco3)c3ccccc3C)c(=O)[nH]c2c1`?
DT40 TDP1 no CPT: 21µM; ClpP mod: inconclusive; TDP1 cell CPT: inconclusive; TDP1 block: inactive

Results for COCC(C)n1c(SCC(=O)NC(=O)NCc2ccccc2)nc2ccccc2c1=O (centres undefined) ?
DT40 TDP1 no CPT: inactive; ClpP mod: inactive; TDP1 cell CPT: inactive; TDP1 block: inactive

Results for Cc1occc1C(=O)N1CCCC(N2CCN(c3ccccc3F)CC2)C1 (centres undefined) ?
DT40 TDP1 no CPT: inactive; ClpP mod: inactive; TDP1 cell CPT: inactive; TDP1 block: inactive

Results for COc1ccc(Oc2coc3c(CN(C)C)c(O)ccc3c2=O)cc1 ?
DT40 TDP1 no CPT: inactive; ClpP mod: 28.2µM; TDP1 cell CPT: inactive; TDP1 block: inactive

What do the screens show for `S=C(NN=C(c1ccccc1)c1ccccn1)N(Cc1ccccn1)Cc1ccccn1`?
DT40 TDP1 no CPT: 0.146µM; ClpP mod: inactive; TDP1 cell CPT: 0.146µM

Results for CN(C(=O)c1cccc(S(=O)(=O)N2CCCC2)c1)C1CCCCC1 ?
DT40 TDP1 no CPT: inconclusive; ClpP mod: inactive; TDP1 cell CPT: inconclusive; TDP1 block: inactive

What do the screens show for `COc1ccc(CNC(=O)c2nc(Cn3nc(C)c(Br)c3C)no2)cc1OC`?
DT40 TDP1 no CPT: inconclusive; ClpP mod: inactive; TDP1 cell CPT: inactive; TDP1 block: inactive

How did COc1cccc(CNc2nc3nc(C)c(Cl)c(C)n3n2)c1 do in these assays?
DT40 TDP1 no CPT: inactive; ClpP mod: 31.6µM; TDP1 cell CPT: inconclusive; TDP1 block: inactive

How did COc1ccc(CN2COc3ccc4c(-c5ccc(OC)cc5)cc(=O)oc4c3C2)cc1 do in these assays?
DT40 TDP1 no CPT: 21µM; ClpP mod: inactive; TDP1 cell CPT: 9.2µM; TDP1 block: inactive

What do the screens show for `CCCCCn1c(=O)[nH]c2cc(C(=O)NCCCN(CC)CC)ccc2c1=O`?
DT40 TDP1 no CPT: inactive; ClpP mod: 28.2µM; TDP1 cell CPT: inactive; TDP1 block: inactive

Results for Cc1cccc(N2CCN(C(=O)c3ccc4nc(-c5ccco5)c(-c5ccco5)nc4c3)CC2C)c1 (centres undefined) ?
DT40 TDP1 no CPT: 18µM; ClpP mod: inactive; TDP1 cell CPT: 18µM; TDP1 block: inactive
